This note sets out measurements from PubChem BioAssay (NCATS).

Results filed as inconclusive are left out. Activity calls are given as the source filed them. The call rests on the fitted dose curve; in most records, active means well fitted cell-killing curve with a large enough effect; inconclusive means small, poorly fitted or top-dose-only effect; inactive means flat fitted curve, though single readings scatter.
Potency means the concentration at half of the fitted maximal effect.

This experiment is described as follows: Cell Viability - LYMP2-020 (AID 986). Further: nearly all actives have a fitted effect of over 55% in size. The note with it: series mostly up to 92.2 µM. The text has this: NIH Chemical Genomics Center [NCGC]
NIH Molecular Libraries Screening Centers Network [MLSCN]
National Institutes of Environmental Health Sciences [NIEHS]
National Toxicology Program [NTP]
We have developed a 1536-well cell-based assay for quantitative high throughput screening (qHTS) against a number of cell lines to determine in vitro cytotoxicity of small molecules. This particular assay uses a human lymphoblastoid cell line (LYMP2-020) purchased from Coriell Institute for Medical Research.
NCGC Assay Protocol Summary:
The CellTiter-Glo luminescent cell viability assay (Promega) is a homogeneous method to measure the number of viable cells in culture. The end point readout of this assay is based on quantitation of intracellular ATP, an indicator of metabolic activity, using the luciferase reaction. Luciferase catalyzes the oxidation of beetle Luciferin to oxyluciferin and light in the presence of ATP. The luminescent signal is proportional to amount of ATP present.
Using the CellTiter-Glo luminescent cell viability assay, the amount of cellular ATP was measured in the lymphoblastoid cell line with complete culture medium following compound treatment for 24 hours. The assay was performed in opaque white Kalypsys 1536-well plates. In the screen, tetraoctylammonium bromide was used as positive control. Library compounds were measured for their ability to cause acute toxicity in the cell line, as reflected by a decrease in intracellular ATP levels, in a concentration-dependent manner. […] AC50 values were determined from concentration-response data modeled with the standard Hill equation.
qHTS protocol for CellTiter Glo lymphoblastoid cellular assay
[Step] [Parameter] [Value] [Description]
1. Reagent; 5 uL; 2500 lymphoblastoid cells/well
2. Time; 5 hr; 37 C incubation
4. Controls; 23 nL; Tetraoctylammonium bromide 6.4pM to 92 uM
5. Time; 24 hr; 37 C incubation
6. Reagent; 5 uL; CellTiter Glo reagent
7. Time; 30 min; Room Temperature
8. Detection; Luminescence; Viewlux plate reader
Keywords: cell viability, cytotoxicity, lymphoblastoid cell line, luminescence, NTPHTS, NTPHTS_NCGC, NIEHS, DSSTox, MLSMR, MLSCN, NIH Roadmap, qHTS, NCGC
`CC[n+]1c(-c2ccccc2)c2cc(N)ccc2c2ccc(N)cc21`: the Potency was 15.8 µM (active). The result for `CNC(=O)Oc1cccc2ccccc12` reads “inactive”; that for `C[C@@H]1C[C@@H]([C@H](O)CC2CC(=O)NC(=O)C2)C(=O)[C@@H](C)C1`, 0.794 µM (active); that for `Oc1ccc(Cl)cc1Cc1cc(Cl)ccc1O`, 39.8 µM (active). The result for `Oc1c(Br)cc(Br)cc1Br` reads “inactive”; that for `O=C(CCl)c1ccc(Cl)cc1Cl`, 5.01 µM (active). As for `CCCCCCCCCCCC[N+](C)(C)CCOc1ccccc1`, the Potency was 39.8 µM (active). The result for `CN(C)C(=S)SSC(=S)N(C)C` reads 0.398 µM (active). The same measure for `Oc1ccc(Cl)cc1Sc1cc(Cl)ccc1O`: 39.8 µM (active); for `COP(=O)(OC)OC=C(Cl)Cl`: “inactive”.
